Among all 5,500 compounds or so, about 2,000 (36%) were called active. Another 18% or so got no clear call; they are omitted. No stated cut-off is given here; in the data, active means normalized growth mostly below about 0.91 (no sharp cut-off); inconclusive means no clear call, values can overlap the other calls; inactive means mostly above about 0.92. The list shows a part of the results.
Experiment: chemical genetic growth profiling, strain panel (AID 1159580);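 further: tested at 20 µM; growth read once vehicle control cultures reached saturation at 30 °C; 1 = growth at the plate median or of vehicle wells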
Settings: growth OD

Measured: normalized growth

CCC(=O)OC1[C@@H]2CC3=C4CC(=O)O[C@@H](c5ccoc5)[C@]4(C)CCC3[C@@](C)(C2=O)[C@@H](CC(=O)OC)C1(C)C (stereo partly specified)
inactive: S. cerevisiae deletion strains, locus YJR066W, strain TOR1, stronger effect = lower value 0.936 | S. cerevisiae deletion strains, locus YKL009W, strain mrt4, stronger effect = lower value 1 | S. cerevisiae deletion strains, locus YKL068W, stronger effect = lower value 1.01 | S. cerevisiae deletion strains, locus YKL085W, strain MDH1 (second series), stronger effect = lower value 1 | S. cerevisiae deletion strains, locus YKL085W, strain MDH1, stronger effect = lower value 1 | S. cerevisiae deletion strains, locus YKL160W, strain elf1, stronger effect = lower value 1.01 | S. cerevisiae deletion strains, locus YKL190W, strain CNB1, stronger effect = lower value 0.999 | S. cerevisiae deletion strains, locus YKR001C, strain vps1, stronger effect = lower value 1.02 | S. cerevisiae deletion strains, locus YKR026C, strain gcn3, stronger effect = lower value 0.991 | S. cerevisiae deletion strains, locus YKR091W, strain srl3, stronger effect = lower value 0.984 | S. cerevisiae deletion strains, locus YLL001W, strain dnm1, stronger effect = lower value 1 | S. cerevisiae deletion strains, locus YLL026W, stronger effect = lower value 0.988 | S. cerevisiae deletion strains, locus YLL041C, strain sdh2, stronger effect = lower value 0.992 | S. cerevisiae deletion strains, locus YLR027C, strain aat2, stronger effect = lower value 0.992 | S. cerevisiae deletion strains, locus YLR039C, strain RIC1, stronger effect = lower value 0.884 | S. cerevisiae deletion strains, locus YLR058C, strain SHM2, stronger effect = lower value 1 | S. cerevisiae deletion strains, locus YLR102C, strain apc9, stronger effect = lower value 1.02 | S. cerevisiae deletion strains, locus YLR113W, strain HOG1, stronger effect = lower value 1.01 | S. cerevisiae deletion strains, locus YLR221C, strain rsa3, stronger effect = lower value 0.985 | S. cerevisiae deletion strains, locus YLR258W, strain gsy2, stronger effect = lower value 1.01 | S. cerevisiae deletion strains, locus YLR262C, strain YPT6 (second series), stronger effect = lower value 0.908 | S. cerevisiae deletion strains, locus YLR262C, strain YPT6, stronger effect = lower value 0.782 | S. cerevisiae deletion strains, locus YLR268W, strain sec22, stronger effect = lower value 0.997 | S. cerevisiae deletion strains, locus YLR320W, strain mms22, stronger effect = lower value 0.976 | S. cerevisiae deletion strains, locus YLR342W, strain FKS1, stronger effect = lower value 0.981 | S. cerevisiae deletion strains, locus YLR357W, strain rsc2, stronger effect = lower value 1.03 | S. cerevisiae deletion strains, locus YLR370C, strain arc18, stronger effect = lower value 0.983 | S. cerevisiae deletion strains, locus YLR371W, strain rom2, stronger effect = lower value 1.01 | S. cerevisiae deletion strains, locus YLR384C, strain iki3, stronger effect = lower value 1 | S. cerevisiae deletion strains, locus YLR418C, strain cdc73, stronger effect = lower value 1.03 | S. cerevisiae deletion strains, locus YML016C, strain PPZ1, stronger effect = lower value 1 | S. cerevisiae deletion strains, locus YML032C, strain rad52, stronger effect = lower value 1.02 | S. cerevisiae deletion strains, locus YML120C, strain ndi1, stronger effect = lower value 0.999 | S. cerevisiae deletion strains, locus YML124C, strain tub3, stronger effect = lower value 1.01 | S. cerevisiae deletion strains, locus YMR058W, strain fet3, stronger effect = lower value 0.994 | S. cerevisiae deletion strains, locus YMR078C, strain ctf18, stronger effect = lower value 1.02 | S. cerevisiae deletion strains, locus YMR125W, strain sto1, stronger effect = lower value 0.996 | S. cerevisiae deletion strains, locus YMR129W, stronger effect = lower value 0.998 | S. cerevisiae deletion strains, locus YMR205C, strain PFK2, stronger effect = lower value 0.995 | S. cerevisiae deletion strains, locus YMR223W, strain ubp8, stronger effect = lower value 1.01 | S. cerevisiae deletion strains, locus YMR231W, strain pep5, stronger effect = lower value 0.955 | S. cerevisiae deletion strains, locus YMR307W, strain GAS1, stronger effect = lower value 0.842 | S. cerevisiae deletion strains, locus YNL067W, strain RPL9B, stronger effect = lower value 1.01 | S. cerevisiae deletion strains, locus YNL071W, strain lat1, stronger effect = lower value 0.993 | S. cerevisiae deletion strains, locus YNL153C, strain GIM3, stronger effect = lower value 1.02 | S. cerevisiae deletion strains, locus YNL183C, strain NPR1, stronger effect = lower value 0.946 | S. cerevisiae deletion strains, locus YNL209W, strain ssb2, stronger effect = lower value 1 | S. cerevisiae deletion strains, locus YNL233W, strain BNI4, stronger effect = lower value 0.954 | S. cerevisiae deletion strains, locus YNL248C, strain rpa49, stronger effect = lower value 0.992 | S. cerevisiae deletion strains, locus YNL250W, strain rad50, stronger effect = lower value 1.01 | S. cerevisiae deletion strains, locus YNL271C, strain bni1, stronger effect = lower value 1.01 | S. cerevisiae deletion strains, locus YNL298W, strain CLA4, stronger effect = lower value 1.03 | S. cerevisiae deletion strains, locus YNL307C, strain MCK1, stronger effect = lower value 1.01 | S. cerevisiae deletion strains, locus YNL322C, strain KRE1 (second series), stronger effect = lower value 0.996 | S. cerevisiae deletion strains, locus YNL322C, strain KRE1, stronger effect = lower value 0.992 | S. cerevisiae deletion strains, locus YNR049C, strain mso1, stronger effect = lower value 0.989 | S. cerevisiae deletion strains, locus YNR052C, strain pop2, stronger effect = lower value 1.03 | S. cerevisiae deletion strains, locus YOL012C, strain htz1 1.24 | S. cerevisiae deletion strains, locus YOL147C, strain pex11, stronger effect = lower value 1.02 | S. cerevisiae deletion strains, locus YOR001W, strain rrp6, stronger effect = lower value 0.994 | S. cerevisiae deletion strains, locus YOR061W, strain CKA2, stronger effect = lower value 0.996 | S. cerevisiae deletion strains, locus YOR069W, strain VPS5, stronger effect = lower value 1 | S. cerevisiae deletion strains, locus YOR070C, strain gyp1, stronger effect = lower value 0.988 | S. cerevisiae deletion strains, locus YOR080W, strain dia2, stronger effect = lower value 0.981 | S. cerevisiae deletion strains, locus YOR083W, strain WHI5, stronger effect = lower value 1.02 | S. cerevisiae deletion strains, locus YOR106W, strain vam3, stronger effect = lower value 1.03 | S. cerevisiae deletion strains, locus YOR136W, strain idh2, stronger effect = lower value 1.02 | S. cerevisiae deletion strains, locus YOR144C, strain elg1, stronger effect = lower value 1.01 | S. cerevisiae deletion strains, locus YOR184W, strain ser1, stronger effect = lower value 0.989 | S. cerevisiae deletion strains, locus YOR231W, strain MKK1, stronger effect = lower value 1.01 | S. cerevisiae deletion strains, locus YOR265W, strain rbl2, stronger effect = lower value 0.994 | S. cerevisiae deletion strains, locus YOR270C, strain vph1, stronger effect = lower value 0.858 | S. cerevisiae deletion strains, locus YOR290C, strain snf2, stronger effect = lower value 0.996 | S. cerevisiae deletion strains, locus YOR316C, strain cot1, stronger effect = lower value 1.01 | S. cerevisiae deletion strains, locus YPL051W, strain arl3, stronger effect = lower value 0.982 | S. cerevisiae deletion strains, locus YPL055C, strain LGE1, stronger effect = lower value 1.01 | S. cerevisiae deletion strains, locus YPL078C, strain atp4, stronger effect = lower value 1.02 | S. cerevisiae deletion strains, locus YPL106C, strain sse1, stronger effect = lower value 1.04 | S. cerevisiae deletion strains, locus YPL240C, strain hsp82, stronger effect = lower value 0.99 | S. cerevisiae deletion strains, locus YPL256C, strain CLN2, stronger effect = lower value 0.983 | S. cerevisiae deletion strains, locus YPR119W, strain clb2, stronger effect = lower value 1.01 | S. cerevisiae deletion strains, locus YPR141C, strain kar3, stronger effect = lower value 1.01 | S. cerevisiae deletion strains, locus YPR163C, strain tif3, stronger effect = lower value 1.01 | S. cerevisiae deletion strains, locus YPR167C, strain met16, stronger effect = lower value 0.998 | S. cerevisiae deletion strains, strain wtn01, stronger effect = lower value 1.07 | S. cerevisiae strains, strain wild type, stronger effect = lower value 0.976
